Here are results for five compounds from PubChem BioAssay AID1347141 (National Center for Advancing Translational Sciences (NCATS), 2019).

This is one part of the list. Inconclusive results are not listed. Active and inactive are the calls of the source. Calls follow the shape of the dose curve; as a rule, active = well fitted inhibition curve with a large enough effect; inconclusive = small, poorly fitted or top-dose-only effect; inactive = flat fitted curve, though single readings scatter.

A short description of this experiment: qHTS of pediatric cancer cell lines to identify multiple opportunities for drug repurposing: Orthogonal 3D viability screen for RD cells. As to conditions: RD rhabdomyosarcoma 3D spheroid viability, PI/Hoechst imaging, 72 h; series mostly up to 30.7 µM; activity change, negative = viability loss: at the top concentration. From the text:
Drug repurposing or repositioning has been offered as a strategy for drug development in oncology programs. This approach has special potential for childhood cancers and other rare or orphan diseases, where the expected return on new drug development has been a disincentive to pharmaceuticals. […] In this project we exploit the poly-pharmacology of drugs to discover new indications via phenotypic screening of a panel of 19 well-characterized cell lines derived from solid tumors seen in children and adolescents. The goal is to identify approved drugs with previously unrecognized anticancer properties that has the potential to reveal new mechanisms and biological processes involved in carcinogenesis or drug resistance. We employed a titration-based paradigm (quantitative high-throughput screening or qHTS), where all compounds were tested at multiple concentrations for their effect on cell viability. Concentration-response curves (CRCs) were derived directly from the primary screen, and both potency and efficacy values were used to identify compounds with robust bioactivity profiles. […] These two assays will be used to validate active compounds and assess the correlation of compound's potency in 2D vs 3D cultures on selected cell lines. Assay Submitter: Nathalia J. Martinez, National Center for Advancing Translational Sciences, National Institutes of Health, Rockville, MD, USA; email: natalia.martinez@nih.gov Shen, M et al. Quantitative high-throughput phenotypic screening of pediatric cancer cell lines identifies multiple opportunities for drug repurposing. Oncotarget 2017 Dec 19;9(4):4758-4772. PMID 29435139.
The cells were obtained from University of North Carolina (UNC), Pediatric Preclinical Testing Program (PPT), and Coriell Institute (CI). qHTS viability in 3D culture: Cells were assayed in phenol red-free growth media at a density of 1,000 cells/well, with the exception of Daoy, and SH-N-SH which were assayed at 1,500 cells/ well. Thirty muL of cells were dispensed into 384-well, ULA, round bottom plates (Corning) using a Multidrop dispenser. Plates were spun down at 1,000 rpm for 1 min and incubated at 37 degrees C, 5% CO2, under a humidified atmosphere for either 24 (Daoy) or 48 hours (all other cell lines) to allow spheroid formation. Ninety-two nanoliter of compounds and controls (neutral control DMSO or positive control bortezomib at final concentrations of 0.5 µM) were subsequently transferred via GNF Pintool. Plates were sealed using a breathable seal (Diversified Biotech, Dedham, MA) and incubated for 72 hours at 37 degrees C. Spheroid viability was first determined by high-content imaging using Hoechst 33342 and Propidium Iodide (PI, ThermoFisher Scientific), followed by addition of CellTiter-Glo 3D (Promega). Specifically, 3 µL/well of PBS containing a 1:500 dilution of both dyes was dispensed using Multidrop. Dyes were incubated for 1 hour before imaging using the Celigo Image Cytometer. Then, 20 µl of CellTiter-Glo 3D were added per well. Plates were incubated for 30 min at RT on a VWR microplate shaker (300 rpm) and analyzed for luminescence intensity using a ViewLux High-throughput CCD imager equipped with clear filters. Image analysis was done using the Celigo Tumorsphere 1+2+3 application software as previously described. […] The data were exported to Excel, and the average fluorescent intensities were used to calculate the ratio of PI over Hoechst, which was used to quantify viability. […]
For orientation: In qHTS, concentration-response curves come from the screen itself.
For the compound `C=C1C(=CC=C2CCC[C@]3(C)[C@@H]([C@H](C)C=C[C@H](C)C(C)C)CC[C@@H]23)C[C@@H](O)C[C@@H]1O`, the “activity change, negative = viability loss” value was -5.06% (inactive).
As to `CC[C@H]1CN2CCc3cc(OC)c(OC)cc3[C@@H]2C[C@@H]1C[C@H]1NCCc2cc(OC)c(OC)cc21`, the Potency was 2040 nM (active).
The same measure, in the same setting: the same measure for `CC1(C)O[C@@H]2C[C@@H]3[C@H]4C[C@@H](F)C5=CC(=O)C=C[C@]5(C)[C@@]4(F)[C@@H](O)C[C@]3(C)[C@]2(C(=O)CO)O1`: 10200 nM (active); for `CC[C@]1(O)C[C@@H]2CN(CCc3c([nH]c4ccccc34)[C@@](C(=O)OC)(c3cc4c(cc3OC)N(C)[C@H]3[C@@](O)(C(=O)OC)[C@H](OC(C)=O)[C@]5(CC)C=CCN6CC[C@]43[C@@H]65)C2)C1`: 45.6 nM (active).
Turning to `CC(NCc1ccc2c(c1)nc(NC(=O)c1ccc(-c3cn[nH]c3)s1)n2CC(C)(C)O)C(C)(C)C` (stereo not given), the Potency is 810 nM (active).
